Compound activity: PubChem BioAssay, National Center for Advancing Translational Sciences (NCATS)
Tau fluor cs: counter-screen for tau fibril formation inhibitors; tau K18 P301L Alexa594 fluorescence, heparin fibrillization; Potency, µM (highest dose often 57.7 µM); 280,000 compounds, 0.93% hits; AID 1463; further: nearly all actives have a fitted effect of over 55% in size
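Human tau K18 P301L (15 uM unlabeled, 0.24 uM Alexa 594-labeled) in 100 mM sodium acetate pH 7 with 20 uM heparin, 6 hr at 37 C. ThT 30 uM added, 1 hr ambient; Alexa 594 FP and total fluorescence read at 555/632 nm.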
TexasRed fluor: alters Texas Red total fluorescence, flagging assay interference. TRb/SRC2 Texas Red total fluorescence interference. Potency, µM (series often up to 106 µM). 280,000 compounds, 0.29% hits. AID 1479; active means well fitted curve in either direction with a large enough effect; inconclusive means small, poorly fitted or top-dose-only effect
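Flags fluorescent or light-absorbing compounds by total fluorescence, S + 2P, at 555 nm excitation and 632 nm emission. Mixture: 20 nM Texas Red SRC2 peptide, 0.6 uM human TRb LBD, 1 uM T3, 5% DMSO; compound exposure 5 h at ambient temperature.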
TRb-SRC2 inh: inhibitors of human thyroid hormone receptor beta-SRC2 interaction; P10828; TRbeta-SRC2 peptide binding, fluorescence polarization; receptor liganded with 1 µM T3; Potency, µM (highest dose often 106 µM), actives largely listed as inhibitors; 280,000 compounds, 0.065% hits; further: nearly all actives have a fitted effect of over 50% in size
Target sequence (P10828 whole entry, looked up): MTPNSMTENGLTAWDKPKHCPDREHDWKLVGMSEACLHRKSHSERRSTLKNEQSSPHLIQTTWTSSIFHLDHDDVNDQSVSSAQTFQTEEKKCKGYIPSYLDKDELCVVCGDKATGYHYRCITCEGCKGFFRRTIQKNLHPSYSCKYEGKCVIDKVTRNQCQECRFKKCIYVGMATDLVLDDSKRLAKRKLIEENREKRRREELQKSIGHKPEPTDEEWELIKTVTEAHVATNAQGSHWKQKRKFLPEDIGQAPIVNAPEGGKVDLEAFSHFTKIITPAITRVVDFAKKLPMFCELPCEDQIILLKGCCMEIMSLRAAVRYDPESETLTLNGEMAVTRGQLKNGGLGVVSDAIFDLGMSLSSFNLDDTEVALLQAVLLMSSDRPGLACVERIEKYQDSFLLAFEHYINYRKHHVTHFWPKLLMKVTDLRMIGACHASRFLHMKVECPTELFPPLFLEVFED
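Polarization signal, normalized between peptide-alone and full complex controls, measured compound effects on T3-liganded human TRb LBD (0.6 uM) binding 20 nM Texas Red SRC2 peptide after 5 hr.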
Tau fibril ThT: inhibitors of human tau fibril formation, thioflavin T binding; P10636; recombinant tau K18 P301L (four-repeat tau fragment), heparin-induced fibrillization, ThT fluorescence; Potency, µM (doses to about 57.4 µM), hits mostly inhibitors; 270,000 compounds, 2.1% hits; AID 1460; further: nearly all actives have a fitted effect of over 55% in size
Target sequence (P10636 561-689 P618L limits assumed): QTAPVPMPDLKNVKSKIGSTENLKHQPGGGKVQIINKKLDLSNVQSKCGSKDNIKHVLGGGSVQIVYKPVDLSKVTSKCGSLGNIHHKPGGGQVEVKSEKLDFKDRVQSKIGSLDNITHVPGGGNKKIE
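Heparin-induced fibrillization of the P301L-mutant K18 repeat-domain fragment of human tau was followed by ThT binding in quantitative high-throughput format.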
Tau FP inhib: blocks human tau fibril formation measured by polarization. P10636. Potency, µM (titrated, usually from 57.7 µM), hits mostly inhibitors. 280,000 compounds, 0.39% hits. AID 1468. K18 P301L tau heparin fibrillization, Alexa594 FP, 6 h; further: nearly all actives have a fitted effect of over 55% in size
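Human K18 P301L fragment (15 uM unlabeled plus 0.24 uM Alexa 594-labeled) in 100 mM sodium acetate pH 7 with compound, aggregation induced by 20 uM heparin for 6 hr at 37 C. ThT (30 uM) added for 1 hr, then Alexa 594 FP read.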
Large screens that a line does not name were inactive; [ ] = dose if it differs, or a comment. Most compounds without a hit are left out; they make up all but 3.1% or so of the library. Unless noted, the call rests on the fitted dose curve; in most records, active means well fitted curve in the direction sought with a large enough effect; inconclusive means small, poorly fitted or top-dose-only effect, or another doubt; inactive means no such curve, though single readings can be large; an effect the other way counts as inactive or inconclusive.

O=C(O)C(Oc1ccc(Cl)cc1)Oc1ccc(Cl)cc1	none (no result: Tau fluor cs, Tau fibril ThT, Tau FP inhib)
Cc1ccc(-n2ccnc(NCCc3ccc(S(N)(=O)=O)cc3)c2=O)cc1C	Tau fibril ThT inconclusive
CCOC(=O)c1c(NC(=O)c2ccc(S(=O)(=O)N3CCC(C)CC3)cc2)sc2c1CCN(CC)C2	none
Cc1cc(C)c(NC(=O)Cn2c(=O)oc3cc(S(=O)(=O)N4CCCCCC4)ccc32)c(C)c1	Tau FP inhib inconclusive
COc1ccc2cc(CNc3ccccc3)c(=O)n(CC(=O)Nc3ccc(C(C)=O)cc3)c2c1	Tau fluor cs 13µM[quencher]
Fc1cc(F)c2nc(Nc3nc4cc5c(cc4s3)OCO5)sc2c1	Tau fluor cs 5µM[quencher], TexasRed fluor 35µM[quencher], Tau fibril ThT inconclusive
Cc1cc2ncn(/N=C/c3ccc([N+](=O)[O-])s3)c2cc1C	Tau fluor cs inconclusive, Tau fibril ThT inconclusive
Cc1cc(C)cc(Nc2nc3c([nH]2)c(=O)n(C)c(=O)n3C)c1	Tau fluor cs inconclusive, Tau fibril ThT inconclusive, Tau FP inhib inconclusive
Oc1ccc(NCc2cccc(OCc3ccccc3)c2)cc1	Tau fluor cs inconclusive, TRb-SRC2 inh 32µM, Tau fibril ThT 28µM, Tau FP inhib inconclusive
COc1ccc(N=Cc2cc(Cc3ccccc3Cl)cc([N+](=O)[O-])c2O)cc1OC	Tau fibril ThT 10µM, Tau FP inhib inconclusive
CCCOc1ccc(-c2nonc2NC(=O)COc2ccc(C)cc2)cc1OCCC	none
COc1ccc(Nc2nc(Nc3ccc(OC)cc3OC)nc(N3CCOCC3)n2)c(OC)c1	Tau fluor cs 2.82µM[quencher], Tau fibril ThT inconclusive
CCOC(=O)c1sc(Nc2ccc(F)cc2)nc1C	none
COc1ccc2c(c1OC)C(=O)N1c3ccccc3N=C(c3ccc([N+](=O)[O-])cc3)CC21 (stereo not given)	Tau fibril ThT 20µM, Tau FP inhib inconclusive
CC(C)c1ccc(OCc2cc(=O)n3c4c(sc3n2)CCCC4)cc1	Tau fibril ThT inconclusive
CCn1cnc2cc(NCc3ccc(C)cc3)ccc21	Tau fibril ThT inconclusive
CCOc1ccc(C2c3[nH]c4ccccc4c3CCN2C(=O)CSc2ccccc2)cc1 (stereo not given)	TexasRed fluor 2.8µM[quencher]
CC(=Nc1ccccc1O)c1sc2ccccc2c1O	Tau fluor cs 28µM[quencher], Tau fibril ThT 5µM
C=CCn1c(NC(=O)c2ccc(Br)o2)c(S(=O)(=O)c2ccccc2)c2nc3ccccc3nc21	Tau fibril ThT 20µM, Tau FP inhib inconclusive
CSc1ccc(C(=O)C2CCCN(C(=O)c3ccsc3)C2)cc1 (stereo not given)	none
CC(C)S(=O)(=O)c1csc(NC(=O)Nc2cc(Cl)ccc2Cl)c1Cl	Tau fluor cs inconclusive, Tau FP inhib 22µM
COC(=O)c1cc(NC(=S)NCc2ccc(Cl)cc2)cc(C(=O)OC)c1	Tau fluor cs 14µM[quencher], Tau FP inhib 18µM
CC(C)=CCCC1(C)C=Cc2c(c(C)cc3c2[nH]c2cc(O)ccc23)O1 (stereo not given)	Tau fluor cs 5µM[quencher], Tau fibril ThT 28µM, Tau FP inhib inconclusive
CCOC(=O)c1ccc(NC(=O)Nc2cc3c(cc2N2CCCC2)n(C)c(=O)n3C)cc1	Tau fluor cs 14.1µM[quencher], Tau fibril ThT inconclusive
O=C(O)c1ccc2c(c1)C(=O)N([C@H](Cc1c3ccccc3cc3ccccc13)C(=O)O)C2=O	none (no result: Tau fluor cs, Tau fibril ThT, Tau FP inhib)
COC(=O)c1c(-c2cccs2)csc1NC(=O)c1ccc(Cl)cc1	Tau fibril ThT 13µM, Tau FP inhib inconclusive
CNC(=O)C1(C(F)(F)F)C/C(=C\Cc2ccccc2)CCCO1 (stereo not given)	none (no result: Tau fluor cs, Tau fibril ThT, Tau FP inhib)
C(=N\NC1=Nc2cccc3cccc1c23)/c1ccccc1	Tau fibril ThT 2µM
Cc1nc(NC(=O)c2ccccc2)sc1-c1csc(Nc2cccc(F)c2)n1	Tau fluor cs 11µM[quencher], Tau fibril ThT 7.9µM, Tau FP inhib inconclusive
C/C(=N\Nc1ccc([N+](=O)[O-])cc1)c1ccc(O)cc1	Tau fluor cs inconclusive, Tau fibril ThT 3.2µM
O=C(NN1C(=O)/C(=C\c2ccc(O)c([N+](=O)[O-])c2)SC1=S)c1ccccc1Cl	Tau fluor cs inconclusive, Tau fibril ThT 3.2µM
COc1ccc(S(=O)(=O)Cc2ccc(C(=O)NC3CC3)o2)cc1	none
COc1cc(/C=C/c2ccc3cccc([N+](=O)[O-])c3n2)ccc1OCC#N	Tau fluor cs inconclusive, Tau fibril ThT inconclusive
Cc1cccc(OCC(=O)Nc2nc3ccc([N+](=O)[O-])cc3s2)c1C	none
O=C(Nc1ccc(OC(F)F)c(Cl)c1)Nc1ccc2c(c1)OCO2	Tau fluor cs 5µM[quencher], Tau fibril ThT inconclusive
CCc1ccc(NC(=O)C2CCN(S(=O)(=O)c3c(C)noc3/C=C/c3cccs3)CC2)cc1	Tau fluor cs inconclusive
COc1ccc(C2CC(=O)N3CN(C4CCCCC4)CSC3=C2C#N)cc1 (stereo not given)	Tau fibril ThT 17.8µM, Tau FP inhib inconclusive
Cc1cc[n+](-c2[nH]c(=O)sc2/C=N/N=C(\[O-])CCn2c3ccccc3c3ccccc32)cc1	Tau fluor cs inconclusive, Tau fibril ThT 28µM, Tau FP inhib inconclusive
O=C(Nc1ccc(Cc2ccncc2)cc1)c1cccc([N+](=O)[O-])c1	none
CCCCCCCCCCCCCCO	none (no result: Tau fluor cs, Tau fibril ThT, Tau FP inhib)
O=C1N=c2ccccc2=C1c1sc(NS(=O)(=O)c2ccccc2)nc1O	Tau fluor cs inconclusive, Tau fibril ThT 7.1µM
COC(=O)c1ccc(C(=O)Nc2ccc(N)cc2N)cc1	Tau fibril ThT 13µM
COc1ccc(-c2[nH]c3ccccc3c2SCCNC(=O)c2ccc(S(=O)(=O)N(C)C)cc2)cc1	Tau fluor cs 3.98µM[quencher]
COc1c(OC(C)=O)ccc(/C=C/c2ccc3cccc(OC)c3n2)c1[N+](=O)[O-]	Tau fluor cs inconclusive, Tau fibril ThT 8.9µM
COC(=O)c1c(-c2cccs2)csc1NC(=O)c1ccc(C(C)C)cc1	Tau fibril ThT inconclusive, Tau FP inhib inconclusive
O=C1[C@H]2[C@H]3[C@H](O)[C@H](O)C/C(=N/OCc4ccccc4)[C@@H]3CC[C@@H]2C(=O)N1C[C@@H]1CCCO1	none
CCSc1nnc(NC(=O)CSc2nc3c(cc2C#N)CCCC3)s1	Tau fluor cs inconclusive, Tau fibril ThT 2.82µM
CCN(c1ccccc1)S(=O)(=O)c1cc(Br)cc2c1N(C(=O)C1CC1)CC2	none
CC1=NC(=O)C(N=Nc2cccc(O)c2)N1c1ccccc1 (stereo not given)	Tau fluor cs inconclusive, Tau fibril ThT 5.01µM
CC(C)[N+]1(C)C2CCC1CC(OC(=O)C(CO)c1ccccc1)C2 (stereo not given)	none
CN(C)c1ccc(Nc2ncnc3c2c(-c2ccccc2)cn3-c2cccc(Cl)c2)cc1	Tau fluor cs inconclusive, Tau fibril ThT inconclusive
Cc1ccc(-n2ncc3c(Nc4cccc(Cl)c4)ncnc32)c(C)c1	Tau fluor cs inconclusive, Tau FP inhib 25µM
COc1ccccc1Nc1nc(-c2sc(NC(=O)c3ccccc3)nc2C)cs1	Tau fluor cs inconclusive, Tau fibril ThT inconclusive
Cc1cccc(-n2c(C)cc(/C=C3\C(=N)N4N=C(CC(C)C)SC4=NC3=O)c2C)c1	Tau FP inhib inconclusive
COc1cc2c(cc1OC)C(COc1ccc3c(C)cc(=O)oc3c1)N(C(=O)c1cccc(OC)c1OC)CC2 (stereo not given)	none
COC(=O)C1=C(C)N(CCc2ccccc2)C(=O)/C1=C\c1ccco1	Tau fibril ThT 17.8µM
